Screening results from PubChem BioAssay.
HP1b binding inh: HTS for Inhibitors of HP1-beta Chromodomain Interactions with Methylated Histone Tails. Chromobox protein homolog 1 (Homo sapiens), P83916. AlphaScreen HP1-beta / biotin-H3K9me3 peptide binding. Potency, µM (highest dose often 114 µM), inactives show top-dose activity change, negative = inhibition, actives largely listed as inhibitors. hit rate 0.56% among 390,000. AID 540317, 2011; also: nearly all actives have a fitted effect of over 70% in size
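AlphaScreen: HP1-beta (50 nM) preformed 30 min with biotin-H3(1-18)K9me3 peptide (50 nM) in PBS pH 7.4, 0.01% Tween-20. Compound added for 30 min at RT, then streptavidin donor/nickel chelate acceptor beads (10 ug/mL) for 30 min.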
JMJD2A Tudor: qHTS Assay for Inhibitors of JMJD2A-Tudor Domain; Lysine-specific demethylase 4A (Homo sapiens), O75164; AlphaScreen JMJD2A-Tudor / H3K4me3 peptide binding; Potency, µM (top dose mostly 114 µM), for the others: top-dose activity change, negative = inhibition, most hits filed as inhibitors; hit rate 4.4% among 390,000; also: % is scaled to controls: 0 for no effect and ±100 for the full control effect; nearly all actives have a fitted effect of over 50% in size
12-LOX inh: Primary qHTS assay for inhibitors of human arachidonate 12S-lipoxygenase (ALOX12): Round 2; Polyunsaturated fatty acid lipoxygenase ALOX12 (Homo sapiens), P18054; purified 12hLO, xylenol orange hydroperoxide absorbance; Potency, µM (titrated, usually from 108 µM), for inactives: at the highest dose activity change, negative = inhibition, hits mostly inhibitors; hit rate 1.1% among 580,000; AID 1671190, 2021; also: % is scaled to controls: 0 for no effect and ±100 for the full control effect
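Purified human 12hLO at 150 nM in 25 mM Hepes, 0.01% Triton X-100, pH 7.0, preincubated 15 min at room temperature with compound. Reaction started with 40 uM arachidonic acid, 30 min at room temperature. Hydroperoxide measured by Fe-xylenol orange, 573/405 nm absorbance ratio.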
Sfp inh: qHTS Assay for Inhibitors of Bacillus subtilis Sfp phosphopantetheinyl transferase (PPTase). Biochemical Sfp PPTase activity, qHTS. hit rate 3.5% among 310,000. AID 1490, 2009. Potency, µM, without a hit: largest response in the series, negative = inhibition, usual class: inhibitors. 4'-phosphopantetheinyl transferase ffp (Bacillus subtilis), Q9F4F7;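 also: the enzyme is Sfp with the accession as filed and its product quenches rhodamine fluorescence; 0% = enzyme reaction without inhibitor and -100% = no enzyme wells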
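Compounds were incubated with enzyme (final 15 nM) for 15 min at room temperature before substrate addition started the reaction. Fluorescence at 525 nm excitation, 598 nm emission was recorded immediately and after 30 minutes.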
BAZ2B inh: qHTS Assay for Inhibitors of BAZ2B; AID 504333, 2011; Bromodomain adjacent to zinc finger domain protein 2B (Homo sapiens), Q9UIF8; AlphaScreen BAZ2B-H3K14Ac peptide displacement; Potency, µM (titrated, usually from 114 µM), inactives show at the top dose activity change, negative = inhibition, most hits filed as inhibitors; hit rate 4.4% among 360,000; also: % is scaled to controls: 0 for no effect and ±100 for the full control effect; nearly all actives have a fitted effect of over 60% in size
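Compounds, titrated to a top concentration of 110 uM, were incubated 30 min at room temperature with preformed BAZ2B/acetyl-K14 H3 peptide complex (50 nM each). Proximity signal was measured by AlphaScreen after 20 min with beads.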
G9a block: qHTS Assay for Inhibitors of Histone Lysine Methyltransferase G9a. hit rate 8.8% among 350,000. AID 504332, 2011. G9a H3K9 monomethylation, AlphaScreen, 2 h. Potency, µM (doses to about 102 µM), without a hit: at the highest dose activity, negative = inhibition, hits mostly inhibitors; also: % is scaled to controls: 0 for no effect and ±100 for the full control effect; nearly all actives have a fitted effect of over 75% in size
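Step 1: enzyme (final 20 nM) with compound, 15 min RT. Step 2: substrate peptide 500 nM and SAM 20 uM, 2 h RT. Step 3: anti-H3K9me1 antibody and AlphaScreen beads, 10 min, then plate read.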
* marks the source's active call; other numbers are inactive results; [ ] = dose if it differs, or a comment. Rows were chosen to be rich in hits. Some 8.7% of all compounds tested hit in one or more screens of this group. Calls follow the shape of the dose curve; as a rule, active = well fitted curve in the direction sought with a large enough effect; inconclusive = small, poorly fitted or top-dose-only effect, or another doubt; inactive = no such curve, though single readings can be large; an effect the other way counts as inactive or inconclusive. Potency is read from the fitted curve at half-maximal effect.

For O=C(CCc1c[nH]c2ccccc12)N1CCCC1c1ccc(F)cc1 (stereo not drawn) the results were 12-LOX inh -24%.
`O=C(Cn1cc(COc2ccccc2C(F)(F)F)nn1)c1ccc(O)cc1` gave HP1b binding inh 21%, JMJD2A Tudor 45µM* and 12-LOX inh -17%.
Screening O=C(NCC(c1ccc(F)cc1)N1CCOCC1)c1ccco1 (stereo not drawn) returned HP1b binding inh 27%, JMJD2A Tudor 8%, 12-LOX inh 2%, BAZ2B inh -1% and G9a block -6%.
Cc1ccc(Nc2c(-c3ccccn3)nc3cccc(C)n23)cc1 was read as HP1b binding inh inconclusive, JMJD2A Tudor -35%[11.4 µM], 12-LOX inh inconclusive, Sfp inh 8%, BAZ2B inh 16µM* and G9a block 20%[59 µM].
For O=C(O)c1cc(C(=O)O)c(C(=O)O)nc1C(=O)O the results were 12-LOX inh 20%.
Screening C/C(=N\O)C(C)N(O)C(C)/C(C)=N/O (stereo not drawn) returned 12-LOX inh -19%.
